Screening data (PubChem BioAssay)
Hits are enriched below; roughly 3.4% of the tested compounds scored in any of these assays.
APP 5'UTR act: APP 5'UTR luciferase reporter activation. SH-SY5Y APP 5'UTR luciferase reporter, luminescence; zero percent = DMSO vehicle wells. activation, % at 2 µM. 190,000 tested, 1% active;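 active = activation above a set limit, based on mean plus 3 SD of controls, cut at about 140% in these data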
NF-kB neuron act: raises NF-kB expression in human neuronal cells. 190,000 tested, 1.6% active. NF-kB reporter expression; hits give high values. fold change at 12.5 µM; in the data active = fold change above about 3.3
hgDAF-12 ag: activates the H. glycines DAF-12 receptor ligand-binding domain; activation, % at 6.8 µM; 370,000 tested, 1.8% active; AID 687014; HEK293 GAL4-hgDAF12 UAS-luciferase reporter, agonist luminescence; normalized to butyrate control;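 active = activation above a cutoff set at the mean of all screened compounds plus 3 SD, cut at about 10% in these data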
ssDAF12 agonist: activates DAF-12 receptor from parasite S. stercoralis | HEK293 ssDAF-12/GRIP1 lit1-tk-luc reporter, luminescence; % of 3 µM dafachronic acid response | activation, % at 6.8 µM | 370,000 tested, 1% active | AID 652126;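 active = activation above the mean over all tested compounds plus 3 SD, cut at about 0.9% in these data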
hcDAF12 agonist: activators of H. contortus DAF-12 nuclear receptor; activation, % at 6.8 µM; 370,000 tested, 1.4% active; HEK293 hcDAF-12 lit1-tk-luc reporter, luminescence; 0% DMSO, 100% Δ7-dafachronic acid; AID 652067;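 active = activation above the mean of all tested compounds plus 3 SD, cut at about 5.5% in these data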
LXR ag: counter-screen for hcDAF-12 agonists: agonists of human LXR-beta; AID 743027; shares compounds with hcDAF12 agonist; activation, % at 6.8 µM; 3,400 tested, under 10 active; HEK293 Gal4-LXR tk-luc reporter, luminescence, 24 h; normalized: DMSO 0%, positive control 100%;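 active = mean percent activation of the reporter above a cutoff set as the average over tested compounds plus their standard deviation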
Target sequence (P55055 whole entry, looked up, the tested form may be a part): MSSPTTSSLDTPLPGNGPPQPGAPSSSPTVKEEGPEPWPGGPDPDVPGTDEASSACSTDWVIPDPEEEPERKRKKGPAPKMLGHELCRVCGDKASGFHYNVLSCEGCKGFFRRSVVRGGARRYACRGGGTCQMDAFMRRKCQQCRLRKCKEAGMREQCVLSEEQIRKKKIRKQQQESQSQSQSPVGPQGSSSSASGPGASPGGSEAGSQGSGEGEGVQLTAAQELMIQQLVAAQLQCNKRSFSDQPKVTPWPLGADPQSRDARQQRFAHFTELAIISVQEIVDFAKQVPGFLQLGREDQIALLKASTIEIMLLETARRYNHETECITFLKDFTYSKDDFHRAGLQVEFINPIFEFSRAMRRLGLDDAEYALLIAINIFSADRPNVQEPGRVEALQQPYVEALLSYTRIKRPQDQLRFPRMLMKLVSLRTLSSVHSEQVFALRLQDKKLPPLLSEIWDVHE
hcDAF12 conf: hcDAF-12 agonism, confirmation assay. activation, % at 6.8 µM. AID 743032. 3,400 tested, 61% active. HEK293 hcDAF-12 lit1-tk-luc reporter, luminescence; % of Δ7-dafachronic acid response. shares compounds with hcDAF12 agonist;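 active = mean activation across triplicate tests above the threshold derived from the earlier primary screen, cut at about 5.5% in these data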
A number is an active result; i = inactive; nt = no result shown.

SMILES	APP 5'UTR act	NF-kB neuron act	hgDAF-12 ag	ssDAF12 agonist	hcDAF12 agonist	LXR ag	hcDAF12 conf
COc1cccc(C(=O)Nc2nc3ccccc3[nH]2)c1	150	i	11	i	7.4	i	8.0
CC(C)NC(=O)[C@]1(C#N)CC(=O)N(C)[C@@H]1c1ccccc1	nt	nt	i	i	i	nt	nt
c1ccc(-c2csc(-c3ccncc3)n2)cc1	i	i	i	i	i	nt	nt
CN(Cc1ccccc1F)C(=O)C1CCCN(c2ncccn2)C1 (configuration not stated)	nt	nt	i	i	i	nt	nt
COC(=O)c1ccc(COc2ccc(F)cc2)o1	nt	nt	i	i	i	nt	nt
Cc1c(/C=N\NC(=O)c2c[nH]c3ccccc23)cnn1C	i	i	i	1.7	9.4	i	i
O=C(NC1CCCCN(Cc2ccc(Cl)cc2)C1=O)c1c(F)cccc1F (configuration not stated)	nt	nt	i	i	i	nt	nt
O=C(N/N=C/c1c[nH]c2ccccc12)C1CC1c1ccccc1 (configuration not stated)	i	i	i	i	9.2	i	i
C/C(=N\NC(=O)c1cccs1)c1c(O)cc(C)oc1=O	nt	nt	12.3	1.1	6.6	i	i
O=C(Nc1cccc(O)c1)c1cc(-c2ccc3c(c2)OCO3)on1	nt	nt	i	i	i	nt	nt
CNS(=O)(=O)/C=C/c1ccccc1CCNC(=O)OC(C)(C)C	nt	nt	i	i	i	nt	nt
COc1ccc2cc(-c3cc(C(=O)O)c4ccccc4n3)ccc2c1	i	6.3	13	3.0	8.8	i	i
O=C(N/N=C/c1c[nH]c2ccccc12)c1ccn[nH]1	i	i	12	i	9.9	i	i
COc1ccccc1Cn1c(C(C)C)nc2ccccc21	nt	nt	i	i	i	nt	nt
COc1ccc2c(c1)C1=NN(/C(C)=C/C(C)=O)C(c3ccc(F)cc3)C1CC2 (configuration not stated)	i	i	i	1.3	9.5	i	5.7
CCN(CC)c1ccc(/C=N/N(c2ccccc2)c2ccccc2)c(O)c1	i	i	i	1.1	12	i	i
CC(=O)c1ccc(OC(C)c2nc3ccccc3s2)cc1 (configuration not stated)	nt	nt	i	1.0	7.7	i	9.6
CCN(CC)Cc1c(O)ccc2c(=O)c(-c3ccc4c(c3)OCCO4)coc12	i	i	i	i	i	nt	nt
Cc1ccc(-c2cc3nc(C)cc(NCc4ccco4)n3n2)cc1	136.8	4.09	i	2.4	8.5	i	6.2
COc1ccc(CCn2c(C)cc(C(=O)COC(=O)c3cnccn3)c2C)cc1	nt	nt	i	i	i	nt	nt
O=C1NN(c2ccccc2)C(=O)/C1=C/c1coc2ccccc2c1=O	i	i	13	1.7	17	i	i
O=C(CSc1nc2ccccc2[nH]1)Nc1ccccc1F	i	i	i	i	i	nt	nt
CCCc1cc(C(=O)Nc2cccc(Cl)c2)no1	i	i	i	i	9.4	i	i
CCN(C[C@H]1[C@@H](c2ccc(C3=CCCC3)cc2)[C@H](CO)N1C(=O)c1cccnc1)S(=O)(=O)c1ccccc1[N+](=O)[O-]	nt	nt	i	i	i	nt	nt
Cc1ccc(SCC(=O)OCC(=O)NCCCc2ccccc2)cc1	nt	nt	i	i	i	nt	nt
SMILES	APP 5'UTR act	NF-kB neuron act	hgDAF-12 ag	ssDAF12 agonist	hcDAF12 agonist	LXR ag	hcDAF12 conf
CCN(C(=O)[C@@H](C)[C@@H](O)c1ccc(C(C)=O)cc1)c1ccccc1	nt	nt	i	i	i	nt	nt
COc1ccc(C2c3[nH]c4ccccc4c3CCN2C(=O)c2ccc(=O)n(C)n2)c(F)c1 (configuration not stated)	i	i	i	i	6.9	i	i
Cc1ccc(O)c(-c2cc(-c3ccccc3F)[nH]n2)c1	i	4.35	i	i	11.1	i	9.4
Cc1noc(/C=C/N(C)C)c1S(=O)(=O)N1CCc2ccccc21	i	i	i	i	7.4	i	5.7
Cc1cccc(C)c1Nc1nnc(SCc2nc3ccccc3s2)s1	i	i	13	0.9	12	i	11
COc1cc2c(cc1NC(=O)C(C)N1CCN(S(=O)(=O)c3ccc(C)c(C)c3)CC1)oc1ccccc12 (configuration not stated)	i	i	i	i	i	nt	nt
O=C(Nc1ccc(N2CCCC2)cc1)c1cccc(Cl)c1Cl	nt	nt	i	i	i	nt	nt
COCC(=O)N(C)c1nnc(-c2ccccn2)s1	i	i	i	i	i	nt	nt
Nc1ccccc1-c1nc2ccccc2s1	i	i	26.5	1.9	11.5	i	10.4
CCOC(=O)c1sc(-c2ccccc2)cc1NC(=O)Nc1ccccc1	i	i	i	i	i	nt	nt
COc1ccc(-c2nc3ccccc3s2)cc1	169.3	i	12.6	i	12.2	i	12.9
CCN(C(=O)Cn1nnc(-c2ccncc2)n1)c1ccccc1	nt	nt	i	i	i	nt	nt
Cc1nccn1CC(=O)N/N=C/c1c[nH]c2ccccc12	nt	nt	i	i	8.3	i	i
O=C(Nc1ccc(Cl)cc1Cl)c1ccc(Br)o1	nt	nt	i	i	8.2	i	6.4
CCCC[C@H]1C2CC(OC(=O)Nc3ccccc3OC)C(C2)[C@H]2CCCCN21 (some centres not stated)	nt	nt	i	i	i	nt	nt
O=C(N/N=C\c1c[nH]c2ccccc12)c1ccc(O)cc1	nt	nt	i	1.4	9.7	i	i
C=CCN1C(=O)[C@@H](CC(=O)NCc2ccc(OC)c(OC)c2)[C@]2(C(=O)OCC)CCCCC/C=C/12	nt	nt	i	i	i	nt	nt
O=C(CSc1c[nH]c2ccccc12)NCC1CCCO1 (configuration not stated)	i	i	i	1.5	9.6	i	i
CCn1cc(/C=N\NC(=O)c2c[nH]c3ccccc23)c(C)n1	i	i	i	i	i	nt	nt
Oc1ccccc1-c1csc(-c2ccccc2)n1	i	i	20	5.1	14	i	15
COc1ccc(C(=O)NCc2ccncc2)cc1OC	i	i	i	i	i	nt	nt
c1ccc2nc(-c3nc4ccccc4[nH]3)ccc2c1	192	4.2	13	1.1	21	i	21
COc1ccc(/C=C2\SC(=O)N(CCCC(=O)Nc3ccc(C(=O)O)cc3)C2=O)cc1	nt	nt	i	i	i	nt	nt
NC(=O)c1ccccc1NC(=S)NC(=O)c1ccc(Br)o1	i	i	i	i	9.2	i	i
CCn1cc(Br)c(C(=O)NN)n1	i	i	i	i	6.7	i	i
CCOC(=O)C1CCCCN1C(=O)CCc1nnc(-c2ccc3c(c2)OCO3)o1 (configuration not stated)	nt	nt	i	i	7.7	i	i
O=C(N/N=C/c1c[nH]c2ccccc12)c1ccc(Br)cc1	nt	nt	i	1.1	7.3	i	i
CCC(=O)N(C)C[C@@H]1[C@H](c2ccc(C3=CCCCC3)cc2)[C@H](CO)N1C(=O)CC	nt	nt	i	i	i	nt	nt
